Bioassay records from PubChem BioAssay.
LANA DNA inh: inhibitors of KSHV LANA C-terminal domain DNA binding; inhibition, % at 9 µM; 340,000 tested, 0.078% active; MBP-C-LANA/FAM-LBS DNA binding, fluorescence polarization;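 active = highest replicate inhibition at or above 60% at 9 µM, even if other replicates fall short; inactive = all replicates below 60% inhibition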
Keap1 Nrf2 FP: Keap1-Nrf2 (human) interaction inhibition; AID 504523; inhibition, % at 9.4 µM; Keap1 Kelch-Nrf2 peptide fluorescence polarization, 1536-well; 340,000 tested, 0.15% active; Q14145; in the data active = inhibition above about 12%;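 also: human Keap1 Kelch domain with fluorescein labeled Nrf2 9mer peptide probe; higher means more block of Keap1 binding to Nrf2 peptide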
RTF Ca sens inh: cardiac RTF calcium desensitization; inhibition, % at 7.15 µM; 340,000 tested, 0.12% active; AID 493244; P19429+P45379; IANBD-labeled cardiac RTF, Ca2+ fluorescence;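 active = inhibition above the mean inhibition of all tested compounds plus 3 SD, cut at about 17% in these data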;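 also: assay run at fixed EC70 calcium of 1.6 mM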
cardiac RTF act: cardiac RTF calcium sensitization; P19429+P45379; IANBD-labeled TnC RTF fluorescence at EC20 calcium; 0% EC20 calcium, 100% full calcium; activation, % at 7.2 µM; 340,000 tested, 0.24% active;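 active = activation above the mean over all tested compounds plus 3 SD, cut at about 30% in these data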;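 also: rise in fluorescence read as greater calcium sensitivity of cardiac thin filaments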
eLon inh: E. coli protease La inhibition; AID 602123; purified E. coli Lon protease, fluorescence polarization; inhibition, % at 7.94 µM; 360,000 tested, 0.42% active; in the data active = inhibition above about 13%, passing the limit was not always enough
Target sequence (P0A9M0 whole entry, looked up): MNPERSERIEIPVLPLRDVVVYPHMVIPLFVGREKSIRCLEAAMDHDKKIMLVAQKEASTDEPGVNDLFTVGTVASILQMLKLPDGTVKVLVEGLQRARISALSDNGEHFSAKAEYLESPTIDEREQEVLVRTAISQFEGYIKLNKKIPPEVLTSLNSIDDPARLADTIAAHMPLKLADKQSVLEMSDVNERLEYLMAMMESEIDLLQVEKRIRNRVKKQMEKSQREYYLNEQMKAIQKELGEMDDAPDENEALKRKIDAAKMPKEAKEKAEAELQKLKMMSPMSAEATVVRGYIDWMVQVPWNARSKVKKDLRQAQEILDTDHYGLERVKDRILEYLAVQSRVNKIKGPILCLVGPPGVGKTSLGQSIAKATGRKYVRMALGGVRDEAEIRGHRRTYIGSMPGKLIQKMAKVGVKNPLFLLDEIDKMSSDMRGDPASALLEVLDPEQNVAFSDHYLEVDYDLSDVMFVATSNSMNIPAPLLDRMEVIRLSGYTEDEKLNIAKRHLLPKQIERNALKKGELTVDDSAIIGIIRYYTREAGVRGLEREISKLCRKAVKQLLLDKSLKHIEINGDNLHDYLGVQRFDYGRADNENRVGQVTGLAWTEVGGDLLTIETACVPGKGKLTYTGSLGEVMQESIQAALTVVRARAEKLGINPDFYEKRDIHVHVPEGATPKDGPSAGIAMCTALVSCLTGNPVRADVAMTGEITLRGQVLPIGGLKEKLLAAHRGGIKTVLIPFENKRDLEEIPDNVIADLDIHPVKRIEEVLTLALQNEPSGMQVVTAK
Keap1 TSA: Keap1 (human) Kelch domain binding; shares compounds with Keap1 Nrf2 FP; AID 651823; Keap1 Kelch thermal shift, delta Tm; hits give high values; max delta Tm, degrees C; 400 tested, 8% active; in the data active = max delta Tm above about 0.48 degrees C
Dye-only ctr: dye artifact in Keap1 thermal shift counter-screen | shares compounds with Keap1 Nrf2 FP | Sypro Orange dye-only thermal melt, no protein, delta Tm; top dose 26 µM | delta Tm, degrees C (test concentration not listed) | 140 tested, under 10 active | AID 651858;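 active = at highest dose tested, delta Tm positive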
A number is an active result; – = inactive; · = no result given; ! = not active in a repeat. Only some compounds are listed: those with a hit (about 0.82% of all), similar ones and a draw of the others.

SMILES | LANA DNA inh | Keap1 Nrf2 FP | RTF Ca sens inh | cardiac RTF act | eLon inh | Keap1 TSA | Dye-only ctr
CCN(CC)c1ccc(/C=N/NC(=O)c2c(Cl)cnn2C)c(O)c1 | – | 22 | – | – | – | – | ·
COc1ccc(CC(=O)O)cc1O | – | – | – | – | – | · | ·
O=C(c1ccc2c(c1)C(=O)N(CCCO)C2=O)c1ccc2c(c1)C(=O)N(CCCO)C2=O | – | – | – | – | – | · | ·
CN(CCO)C(=O)c1c(NC(=O)c2ccccc2)sc2c1CCCC2 | – | – | – | – | – | · | ·
O=C(O)c1ccccc1NS(=O)(=O)c1cccc(NS(=O)(=O)c2cc(Br)ccc2Br)c1 | – | – | – | – | – | · | ·
COc1ccccc1Cn1c(=S)[nH]c2ccccc2c1=O | – | 99 | – | – | – | – | ·
Cc1cc2nc(-c3ccc(F)cc3)c(CC(C)(C)C)n2c(C)c1Br | · | · | · | · | – | · | ·
O=C(/C=C/c1ccccc1Cl)NCCCn1ccnc1 | – | 38 | – | – | – | – | ·
CN1CCC2(CC1)C1CN(C)CC=C1C(C#N)=C(N)C2(C#N)C#N (stereo not given) | – | 13.5! | – | 36.5 | – | – | ·
O=C(CN1CCN(C(=O)CNC(=O)c2ccc3c(c2)OCO3)CC1)Nc1ccc(F)cc1 | · | 62 | – | – | – | – | ·
CCCCNC(=S)Nc1ccc(OC)nc1 | – | 12 | – | – | – | – | ·
O=C1CCCc2oc3c(cc(NS(=O)(=O)c4ccc5c6c(cccc46)C(=O)N5)c4ccccc43)c21 | – | 24 | – | – | – | 1.6 | ·
CCCCOc1ccc(C2OC34CCCCC3C(C#N)(C#N)C2(C#N)C(=N)O4)cc1 (stereo not given) | 60.3 | 27.2 | – | – | – | – | –
O=S(=O)([O-])CCC[n+]1c(SCCCS(=O)(=O)O)sc2ccc(Cl)cc21 | – | 21 | – | – | – | – | –
O=C(CN1C(=O)NC2(CCCC2)C1=O)Nc1ccc(C(F)(F)F)cc1 | – | 12 | – | – | – | – | ·
Cc1ccc(O)c(N=Cc2cc(Cc3ccccc3)cc([N+](=O)[O-])c2O)c1 | – | – | – | – | – | · | ·
O=C(c1ccc(S(=O)(=O)Cc2cc(F)ccc2F)c([N+](=O)[O-])c1)N1CCOCC1 | · | · | · | · | – | · | ·
NC(=O)c1cccc(-c2ccnc3c2CC(C(=O)NCc2ccccc2)O3)c1 (stereo not given) | · | · | · | · | – | · | ·
CC1=C(C#N)c2nc(N)c(C#N)c(C)c2/C1=C\c1ccc(-c2ccccc2C(=O)O)o1 | – | 92 | – | – | – | 2.3 | ·
Cc1ccc(S(=O)(=O)N2CCC(C(=O)NCCCN3CCCC3=O)CC2)cc1 | – | – | – | – | – | · | ·
CC(=O)C1C(c2ccc(F)cc2)c2c(noc2C)CC1(C)O (stereo not given) | – | 50.4 | · | · | – | – | ·
Clc1ccc(-c2noc(CN3CCOCC3)n2)cc1 | · | 68 | · | · | – | – | –
CCOc1ccc(Cl)cc1-c1cc(C(=O)NCc2cc(C(F)(F)F)cc(C(F)(F)F)c2)[nH]n1 | · | · | · | · | – | · | ·
CCCCCCn1cc(CN2CC(N(C)CCC)CS2(=O)=O)nn1 (stereo not given) | · | · | · | · | – | · | ·
Cc1ccc(S(=O)(=O)N2CCCCC2)cc1NC(=O)c1ccccc1Cl | – | 31.3 | – | – | – | – | ·
SMILES | LANA DNA inh | Keap1 Nrf2 FP | RTF Ca sens inh | cardiac RTF act | eLon inh | Keap1 TSA | Dye-only ctr
Cc1ccc(S(=O)(=O)Nc2cc(C(C(=O)OC(C)C)C(=O)C(F)(F)F)c(O)c3ccccc23)c(C)c1 (stereo not given) | – | 50.9 | – | – | – | 10.3 | ·
c1ccc(-c2cn3nc4c(nc3n2)CCCC4)cc1 | – | 22 | – | 31 | – | – | –
COc1cc(/C=C/C(=O)OCC(=O)c2ccc3c(c2)NC(=O)CO3)ccc1OC(F)F | – | 21.1 | – | – | – | – | –
Cc1ccc2cccc(NC(=S)NC(=O)c3ccccc3)c2n1 | – | – | – | – | – | · | ·
CC1(C)CC(=O)C=C(c2cccc(O)c2)C1=O | – | – | – | – | – | · | ·
COC(=O)C1=COC(C)C2CN3CCc4c([nH]c5ccccc45)C3CC12 (stereo not given) | – | 15 | – | 35 | – | – | ·
CC(=O)CSc1nc2ccccc2o1 | – | – | – | – | – | · | ·
